# Measured values: paper PMC4336329 (PLoS ONE, 2015)
# Screen size: about 310,000 compounds; about 14,000 (4.5%) showed an effect of 50% or more. Effects have a minus sign here. Shown is part of a subset that was picked to be rich in strong results.
# Biological target: human ether-à-go-go-related gene (hERG) potassium channel (human, UniProt Q12809)
# Test: primary screen, population patch clamp on CHO cells stably expressing hERG; higher = less effect of the substance
# 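Also: peak tail current of the secondary pulse compared with the same well before compound.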
# human ether-à-go-go-related gene (hERG) potassium channel, sequence (Q12809 whole entry, looked up): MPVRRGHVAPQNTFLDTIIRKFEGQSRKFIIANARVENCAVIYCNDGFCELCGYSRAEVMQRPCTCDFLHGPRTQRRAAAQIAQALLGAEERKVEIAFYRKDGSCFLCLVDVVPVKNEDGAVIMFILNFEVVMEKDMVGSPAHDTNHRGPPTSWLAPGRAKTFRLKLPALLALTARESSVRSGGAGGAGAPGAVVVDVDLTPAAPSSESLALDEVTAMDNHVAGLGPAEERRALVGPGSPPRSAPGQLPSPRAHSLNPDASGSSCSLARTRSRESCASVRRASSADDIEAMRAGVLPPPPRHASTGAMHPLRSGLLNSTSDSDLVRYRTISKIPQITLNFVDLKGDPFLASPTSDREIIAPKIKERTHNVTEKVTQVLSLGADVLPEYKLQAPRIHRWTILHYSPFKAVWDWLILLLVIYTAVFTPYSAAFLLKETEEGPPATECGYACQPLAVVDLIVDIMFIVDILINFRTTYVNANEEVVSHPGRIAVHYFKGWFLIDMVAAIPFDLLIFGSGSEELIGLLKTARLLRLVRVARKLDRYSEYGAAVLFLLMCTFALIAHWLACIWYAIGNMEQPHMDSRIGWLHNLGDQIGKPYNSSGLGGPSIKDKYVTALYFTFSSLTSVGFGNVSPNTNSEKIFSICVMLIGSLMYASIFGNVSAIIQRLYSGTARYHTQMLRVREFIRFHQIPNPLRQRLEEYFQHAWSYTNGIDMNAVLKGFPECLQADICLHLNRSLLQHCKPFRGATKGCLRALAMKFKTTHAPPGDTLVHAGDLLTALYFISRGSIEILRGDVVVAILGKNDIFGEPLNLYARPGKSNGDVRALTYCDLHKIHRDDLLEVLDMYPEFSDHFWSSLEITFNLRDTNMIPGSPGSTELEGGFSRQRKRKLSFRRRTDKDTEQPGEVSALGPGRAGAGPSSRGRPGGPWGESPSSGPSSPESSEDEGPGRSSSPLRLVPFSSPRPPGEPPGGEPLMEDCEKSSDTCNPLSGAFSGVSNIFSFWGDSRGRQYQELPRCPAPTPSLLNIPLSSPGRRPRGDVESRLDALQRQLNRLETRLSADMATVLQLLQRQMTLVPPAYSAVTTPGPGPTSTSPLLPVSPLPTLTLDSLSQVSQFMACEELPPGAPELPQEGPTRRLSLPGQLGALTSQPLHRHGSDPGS
row,Structure (SMILES),"hERG current change (%, negative = inhibition) at 10uM [%]"
1,CCN(CC)C(=O)CSc1nc2c(sc(=S)n2-c2ccccc2OC)c(=O)n1-c1ccccc1,-4.22
2,O=C(c1c[nH]c2ccc(S(=O)(=O)N3CCOCC3)cc2c1=O)N1CCC2(CC1)OCCO2,23.7
3,CCN1CCN(CCCNC(=O)CCC(=O)N2CC(C)Oc3ccc(C)cc32)CC1 (centres unmarked),-12.5
4,CN(CC(=O)Nc1ccccc1Cl)C(=O)Cn1cc(C(F)(F)F)cc(Cl)c1=O,-6.27
5,COc1ccc(OC)c(C2=NOC(C(=O)NCc3cccnc3)C2)c1 (centres unmarked),-62
6,CC(C)n1nnc2ccccc2c1=O,10
7,O=C(NC1CCCCCC1)C1c2ccccc2C(=O)N1Cc1cccnc1 (centres unmarked),-3.16
8,CCCc1cc(=O)n2[nH]c(CCc3ccccc3)nc2n1,14.1
9,Cc1ccc(C)c(COc2coc(CN3CCN(C(=O)c4ccco4)CC3)cc2=O)c1,-100
10,Cc1ccc2[nH]c(=O)c(CNS(=O)(=O)c3ccccc3)c(-c3ccccc3)c2c1,16.2
11,CSc1nnc(CNS(=O)(=O)c2ccc(F)cc2)n1C,19.7
12,Cc1cccc[n+]1CC(=O)c1ccc(NC(=O)c2ccccc2)cc1.[Br-],28.6
13,CCOC(=O)N1CCN(Cc2ccccn2)CC1.O=C(O)C(=O)O,0.59
14,O=C(CNc1ccc2ccccc2c1)N/N=C/c1ccc(OC(=O)/C=C/c2ccco2)cc1,22.7
15,CCn1nc(C)c(NS(=O)(=O)c2ccc(C)cc2)c1C,-0.126
16,COc1ccccc1C(=O)C1CCCN(Cc2cccc3nccnc23)C1 (centres unmarked),-67.4
17,CC1(C)Cc2ccccc2-c2nc3n(c(=O)c21)CCCS3,12.8
18,Cc1nc2nc(C)c(CCC(=O)NCCC3=CCCCC3)c(C)n2n1,4.49
19,CN1CCN(C2=Cc3ccccc3Sc3cc(F)c(Cl)cc32)CC1.O=C(O)/C=C\C(=O)O,-12.4
20,NC(Cc1ccc(O)c([N+](=O)[O-])c1)C(=O)O (centres unmarked),15.2
21,CS(=O)(=O)N1CCC(C(=O)c2cccc(Cl)c2)CC1,-0.907
22,CN(C)CCN(C(=O)c1ccc(N2C(=O)CCC2=O)cc1)c1nc2cc3c(cc2s1)OCO3.Cl,0.227
23,Cn1c(Cn2c(=O)sc3ccccc32)nnc1SCc1ccccc1F,-19.9

row,Structure (SMILES),"hERG current change (%, negative = inhibition) at 10uM [%]"
1,CNC(=S)Nc1cc(C)ccc1OC(F)F,2.85
2,O=C(NC1CCN(Cc2ccccc2)CC1)c1cccc(Br)c1,-63.8
3,COC(=O)c1nn(-c2ccc(-c3ccccc3)cc2)cc1O,-3.85
4,COc1ccccc1CNC(=O)CCC(=O)N1CCOc2ccc(Cl)cc21,-5.43
5,COc1ccc(Cl)cc1NC(=O)CN(C)CC(=O)Nc1cc(OC)c(OC)c(OC)c1,-8.72
6,Cc1c(C(=O)NCC2COc3ccccc3O2)oc2ccc(S(=O)(=O)N3CC(C)CC(C)C3)cc12 (centres unmarked),12.4
7,Cc1c(C(=O)NC2CCCCC2)sc2ncnc(N3CCN(c4ccccc4)CC3)c12,13.7
8,COc1cccc2c(N/N=C/c3ccco3)cc(C)nc12,-5.81
9,CCOc1ccc(S(=O)(=O)Nc2cccc(C(=O)NCC3(N4CCCCC4)CCCCC3)c2)cc1,-71.6
10,CS(=O)(=O)Nc1ccc(C(=O)Nc2ccc(S(=O)(=O)N3CCCCC3)cc2)cc1,-13.8
11,CCc1nnc(NC(=O)CSc2nnc(CNc3cccc(Cl)c3)n2CC)s1,-59.6
12,COc1cc(CNCCO)ccc1OCCc1ccccc1,6.61
13,COc1ccc(CCN(C)C(=S)NC(=O)c2ccc(F)cc2Cl)cc1OC,-20.4
14,COc1cccc(C(=O)C2CCCN(Cc3ccon3)C2)c1 (centres unmarked),8.72
15,C=CCn1c(SCc2ccc(C#N)cc2)nnc1-c1cccc(Cl)c1,-72.7
16,Cc1ccccc1CC1(CO)CCCN(Cc2nc(-c3cccs3)oc2C)C1 (centres unmarked),-61.1
17,COc1ccccc1-c1c(C)nn2c(N3CCOCC3)cc(C)nc12,2.71
18,Cc1noc(C)c1S(=O)(=O)N1CCC(C(=O)N2CCN(c3ccc(F)cc3)CC2)CC1,-41.4
19,CCNC(=O)N1CCCC(C(=O)c2ccc(C(F)(F)F)cc2)C1 (centres unmarked),-23.4
20,O=C(COc1ccc(Cl)cc1)N1CCN(C/C=C/c2ccccc2)CC1,-70.7
21,CC(CNC(=O)c1cc(COc2ccc3ncccc3c2)on1)c1ccccc1 (centres unmarked),9.51
22,N#Cc1ccc(C23CC4(C2)[C@H](CN(CC2CCCCC2)[C@@H]4c2ccccc2)C3c2ccccc2)cc1 (some centres unmarked),-13.6
23,CCN(CC(=O)NCc1ccc(F)cc1)CC(=O)Nc1ccc(S(=O)(=O)N2CCCC2)cc1,-22.8

row,Structure (SMILES),"hERG current change (%, negative = inhibition) at 10uM [%]"
1,N#Cc1c(N)nc2c(c1N)CC(CO)O2 (centres unmarked),22.6
2,CCc1ccc2[nH]c(=O)c(C(c3nnnn3Cc3ccc(OC)cc3)N3CCOCC3)cc2c1 (centres unmarked),-19.1
3,CCOC(=O)C1(CCOc2ccccc2)CCN(Cc2cccc3c2OCO3)CC1,-64.6
4,O=C(NCc1cccs1)c1nc2c(nnn2Cc2ccccc2Cl)c(=O)[nH]1,5.42
5,CCOc1ccccc1N(C(=O)c1snc(C(N)=O)c1N)C(C(=O)NC1CCCC1)c1ccco1 (centres unmarked),-55
6,COC(=O)c1ccc(CNC(=O)COC(=O)Cc2ccsc2)cc1,-6.64
7,O=C(CN1CCN(S(=O)(=O)N2CCCCCC2)CC1)Nc1cc(Cl)ccc1Cl,7.48
8,CC(c1ccccc1)N1CC(C(=O)O)CC1=O (centres unmarked),10.7
9,Cc1nnc(NC(=O)c2ccc(S(=O)(=O)N3CC(C)OC(C)C3)cc2)o1 (centres unmarked),12.6
10,NC(=O)C[n+]1cccc2ccccc21.[I-],9.16
11,Cc1cccn2c(=O)c3cc(C(=O)NC4CCCCC4)c(=N)n(Cc4ccc(F)cc4)c3nc12,-77.1
12,Cc1cc(NC(=O)C(C)SCC(=O)N(C)CC(=O)Nc2ccc(F)cc2)no1 (centres unmarked),7.59
13,CCOC(=O)N1CCN(CC(=O)Nc2nc3ccccc3s2)CC1,-35.5
14,Cn1nc(C(=O)Nc2ccc(Cl)c(S(=O)(=O)N3CCOCC3)c2)c2ccccc2c1=O,-9.05
15,COc1ccc(C(=O)NCC(=O)OCC(=O)Nc2cccc(S(=O)(=O)N3CCCC3)c2)cc1,-15.8
16,CCOC(=O)C1CCCN(CCC(=O)Nc2cc(C)cc(C)c2)C1 (centres unmarked),-58.4
17,COC(=O)C1=C(C)N=C2SCCC(=O)N2C1/C=C/c1ccccc1 (centres unmarked),-16.8
18,N#Cc1c(N)nc2c(c1-c1ccccc1)CCCC2,-1.63
19,COc1ccc(NC(=S)N2CCC(NC(=O)c3cccc(F)c3)CC2)cc1,-16.7
20,Cc1ncc(CN2CCC(C(=O)Nc3ccc(-n4cccn4)cc3)CC2)s1,-21.2
21,CCCC(=O)N/C(N)=N/c1nc(C)c2cc(C)ccc2n1,-23.8
22,CCOC(=O)[C@H]1[C@H]2COc3ccc(Cl)cc3[C@@H]2N2C(=O)CN(Cc3ccc(Cl)cc3)C(=O)[C@@]12C,2.8
23,O=C(Nc1cccc(S(=O)(=O)N2CCCC2)c1)c1ccccc1OC(F)F,-13.7

row,Structure (SMILES),"hERG current change (%, negative = inhibition) at 10uM [%]"
1,CC(=O)c1ccc(OCC(C)Oc2ccc(C#N)cc2)cc1 (centres unmarked),-62.8
2,CC(C)(C)c1ccc(C(=O)Nc2ccc(O)c3c(=O)cc(-c4cccc(Cl)c4)oc23)cc1,17.7
3,COCC(=O)NC1CC2CCCC(C1)N2Cc1ccccc1 (centres unmarked),-4.63
4,CCOC(=O)C1(Cc2ccc(OC)cc2)CCN(C(=O)c2cccc3nccnc23)CC1,-31.4
5,CCOc1ccccc1NC(=O)c1cccc(NC(=O)CC(c2ccccc2)c2ccccc2)c1,-67.1
6,Cc1cc(C)cc(OCC(=O)OCC(=O)c2c(N)n(C)c(=O)n(C)c2=O)c1,-5.06
7,CN1/C(=C\C=Nc2ccc3ccccc3c2)C(C)(C)c2ccccc21,-74.8
8,Cc1nn(Cc2ccccc2)c(C)c1C(=O)N1CCN(CC(=O)Nc2ccccc2Cl)CC1,-50.3
9,COCC(=O)N1CCC(Oc2ccc(C(=O)N(C)CCCC3CCCC3)cc2)CC1,-26.9
10,O=S(=O)(c1ccccc1)N1CCN(C/C=C/c2ccccc2)CC1,-22
11,CC(C)C(=O)NCCc1nc(-c2ccccc2Cl)no1,16.1
12,CC(=O)NCCc1nc2cc(NC(=O)COc3ccc(C)cc3)ccc2n1C,14.2
13,Cc1c(NC(=O)C(C)OC(=O)c2cc(Cl)ccc2O)c(=O)n(-c2ccccc2)n1C (centres unmarked),15.3
14,CCCCn1c(CCCNC(=O)CC)nc2ccccc21,-37.3
15,O=P1(Nn2cnnc2)C=C(c2ccccc2)OC(c2ccccc2)=C1,-20.8
16,COc1cccc(C(=O)Nc2sc(C(C)C)cc2C(N)=O)c1OC,-50.5
17,C=CCn1c(COc2ccc(Cl)cc2)nnc1SCC(=O)N/N=C/c1ccccc1,-7.71
18,COc1cc(CN2CCC(Oc3cc(C(=O)NC4CC4)ccc3OC)CC2)cc(OC)c1,-72.8
19,O=C(NCc1ccccn1)C1CCN(S(=O)(=O)N2CCCC2)CC1,-8.11
20,CCCCCCCCNC(=O)CCNC(=O)c1ccc(C(C)(C)C)cc1,8
21,O=C(O)Cn1nnc(-c2ccc(OCc3ccccc3)cc2)n1,23.9
22,CC1(CCC#N)N=C(SCCC#N)N(c2ccccc2)C1=O (centres unmarked),2.7
23,CCN(Cc1ccccc1)C(=O)c1cccc(S(=O)(=O)N2CCN(Cc3ccccc3)CC2)c1,-19.6
